Screen size: about 10,000 compounds; about 20 (0.2%) were called active. This is one part of a sample in which actives are shown more often than they occur.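 How the source made its calls: active means a compound raising TNF-alpha-driven VCAM-1 surface staining, with its hit status upheld on visual or statistical review; inactive means the rest, including hits rejected on review.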
experiment: boosters of cytokine-driven VCAM-1 levels – cell-based, plate reader, pooled HUVEC, TNFa stimulus (AID 455); conditions: HUVEC TNFa-induced VCAM-1 immunofluorescence; stronger effect = higher value,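 tested at 5 µM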;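 on augmentation: 0% = TNFa plus DMSO wells and 100% = a visually confirmed top hit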

Row | SMILES | augmentation
1 | COc1ccc(C2SCC(=O)Nc3c2c(=O)[nH]n3C2CCCCCC2)cc1OC (stereo not given) | inactive
2 | O=C(CCCOc1ccc(Cl)cc1Cl)N1CCC2(CC1)OCCO2 | inactive
3 | O=C(Cn1ncc2c3ccccc3n(Cc3ccc(F)cc3)c2c1=O)N1CCC2(CC1)OCCO2 | inactive
4 | Cc1cccc(N2CCc3c2nc2ccccc2c3N)c1 | inactive
5 | COc1ccccc1/C=C1/C(=N/O)C2CCN1CC2 | 81.5% (active)

Reference: PubChem BioAssay AID455 (Sanford-Burnham Center for Chemical Genomics, 2006)
